Activity calls are given as the source filed them. Calls follow the shape of the dose curve; as a rule, active = well fitted curve in the direction sought with a large enough effect in the repeat runs; inconclusive = weak or mixed curves; inactive = flat fitted curve, though single readings scatter.
Assay: qHTS assay to test for compound auto fluorescence at 590 nm (red) in HEK293 cells (AID 720679)
Conditions: red autofluorescence 540/590 nm; series mostly up to 91.3 µM; fluorescence, % of fluorescent control: at the top concentration
Text: National Center for Advancing Translational Sciences [NCATS]
NIH Chemical Genomics Center [NCGC]
U.S. Environmental Protection Agency [EPA]
National Institutes of Environmental Health Sciences [NIEHS]
National Toxicology Program [NTP]
U.S. Food and Drug Administration [FDA]
Compound auto fluorescence often interferes with screening of the compound library against various biological targets and signaling pathways. Some of these compounds may have fluorophoric properties. Such properties may interfere with the assay outputs resulting in false positives and/or negatives. To decrease such complications and ensure the compound activities are relevant in terms of biological response, the Tox21 10K compound library was screened for auto fluorescence.
From the fluorophores used as reporter signals in our screening assays, the auto fluorescence equivalencies of compounds against three fluorophores have been evaluated: Triamterene, Fluorescein and Rose Bengal sodium for blue, green and red fluorescence, respectively. The fluorescence intensities were measured using Excitation/Emission wavelengths at 405/460nm, 485/535nm and 540/590nm for blue, green and red labels, respectively. This assay includes the red fluorescence data.
Tox21 Assay Protocol Summary:
2,000 HEK293 cells in 5 uL of culture medium containing 10% dialyzed FBS per well were dispensed into black wall/clear bottom 1536-well plates using a Multidrop Combi Dispenser (Thermo Scientific). The assay plates were incubated for 4-5 hr at 37C to allow cell attachment to the well bottom, followed by the transfer of 23 nL compound or DMSO vehicle by a pintool work station (Kalypsys, San Diego, CA). After the assay plates were incubated overnight at 37C and 5% CO2, fluorescence intensities in the assay plates were measured by an Envision (PerkinElmer, Shelton, CT) plate reader using three labels for measuring blue, green and red fluorescence at […] 460, 535 and 590nm respectively.
% is scaled to controls: 0 for no effect and ±100 for the full control effect.

SMILES	fluorescence, % of fluorescent control	outcome
O=C(c1ccccc1)c1cccc(O)c1	-0.119% [at 95.7 µM] (inactive)	
O=C(O)COc1ccc2ccccc2c1	-0.0616% (inactive)	
COc1cc(OC)cc(OC)c1	0.116% [at 46 µM] (inactive)	
CCCCC(CC)CCC(CC(C)C)OS(=O)(=O)O (stereo not given)		inactive
CCC(C)(C)C	0.188% [at 95.7 µM] (inactive)	
CC(C)CC(O)Cc1ccccc1 (stereo not given)	-0.029% (inactive)	
CC(=O)SCC(CC(=O)c1ccc(C)cc1)C(=O)O (stereo not given)	0.0982% [at 46 µM] (inactive)	
CC(=O)c1c(C)cc(C(C)(C)C)cc1C	-0.197% (inactive)	
CCCCOCCCC	0.621% (inactive)	
OCCC(F)(F)C(F)(F)C(F)(F)C(F)(F)C(F)(F)C(F)(F)F	0.116% (inactive)	
Cc1ccc(O)c(C(=O)c2ccccc2)c1	0.017% (inactive)	
CC/C=C\CCCCCCCCCCOC(C)=O	0.164% (inactive)	
CCN1CCN(C(=O)N[C@@H](C(=O)N[C@@H]2C(=O)N3C(C(=O)O)=C(CSc4nnnn4C)CS[C@H]23)c2ccc(O)cc2)C(=O)C1=O	0.162% [at 46 µM] (inactive)	
CCCCCCCCOCCC#N	-0.0952% (inactive)	
CC(=O)Oc1ccc(C(C)=O)cc1	-0.0917% [at 95.7 µM] (inactive)	
CCCCCCCC(=O)N(C)C	0.0402% (inactive)	
CN1C(CCl)Nc2cc(Cl)c(S(N)(=O)=O)cc2S1(=O)=O (stereo not given)	-0.567% [at 46 µM] (inactive)	
Cc1ccccc1OCC(=O)O	-0.17% (inactive)	
C/C=C/C(=O)CCCC	0.179% (inactive)	
CC(O)CCCCn1c(=O)c2c(ncn2C)n(C)c1=O (stereo not given)	0.0013% [at 46 µM] (inactive)	

SMILES	fluorescence, % of fluorescent control	outcome
Cc1ccc(N)nc1	-0.245% (inactive)	
CCCCCCCOC(C)=O	-0.33% (inactive)	
CC/C=C/CCCCCCCCCCOC(C)=O	0.214% (inactive)	
CCCCCCCCCCCC(C)=O	-0.0239% (inactive)	
CC(C)=CCC/C(C)=C\C#N	-0.822% (inactive)	
CC(C)OC(=O)C(C(=O)OC(C)C)=C1SC=CS1	0.0499% [at 46 µM] (inactive)	
C[C@@H](CN1CC(=O)NC(=O)C1)N1CC(=O)NC(=O)C1	-0.11% [at 46 µM] (inactive)	
Cc1cc(C)c(C)c(C)c1	-0.172% (inactive)	
CCCCC(CC)COC(=O)CC#N (stereo not given)	-0.429% (inactive)	
CC(C)(C)C(=O)CC(=O)C(C)(C)C	0.2% [at 95.7 µM] (inactive)	
CC12CCCC=C1C(=O)OC2=O (stereo not given)	0.467% (inactive)	
CC(C)(C)NCC(O)COc1cccc2c1CCC(=O)N2 (stereo not given)	0.0747% [at 18.6 µM] (inactive)	
CC1(C)CC(N)CC(C)(C)N1	-0.0613% (inactive)	
CCc1ncc(C)[nH]1	-0.218% (inactive)	
CCCC(=O)OC	0.304% (inactive)	
CCCCCCCCCCCCCCCCN(C)C	-0.181% [at 3.72 µM] (inactive)	
Cc1ccc(O)c([N+](=O)[O-])c1	0.131% [at 95.7 µM] (inactive)	
CCCCCCCCCCCBr	0.55% [at 46 µM] (inactive)	
CCOC(=O)COc1ccc2c(C)c(CCN(CC)CC)c(=O)oc2c1Cl	0.0118% [at 46 µM] (inactive)	
O=Cc1ccc(C(=O)O)cc1	0.485% [at 95.7 µM] (inactive)	
